TDP1 cell noCPT = qHTS for Inhibitors of human tyrosyl-DNA phosphodiesterase 1 (TDP1): qHTS in cells in absence of CPT; DT40 Tdp1-/- hTDP1 cells, no CPT, ATP luminescence, 48 h; Potency, µM (titrated, usually from 46.2 µM), for inactives: at the highest dose activity change, negative = growth inhibition, usual class: inhibitors; 420,000 compounds, 15% hits; AID 686978, 2013; also: potency is read from the fitted curve at half-maximal effect; % is scaled to controls: 0 for no effect and ±100 for the full control effect; nearly all actives have a fitted effect of over 55% in size
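Readout: luminescence from CellTiter-Glo after 30 min in the dark at RT. Cells: DT40 Tdp1-/- with stable hTDP1, 400/well. Exposure: compounds alone, ≥48 hr, 37 °C.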
TGFb inhibitor = blocks TGF-b signaling | HepG2 CAGA-GFP TGF-b/SMAD3 reporter, GFP fluorescence, 18 h; TGF-beta stimulated, 500 pg/mL final | Potency, µM (highest dose often 46.1 µM), for the others: top-dose activity, negative = inhibition, actives largely listed as inhibitors | 410,000 compounds, 1.2% hits | AID 588855; also: potency is read from the fitted curve at half-maximal effect; % is scaled to controls: 0 for no effect and ±100 for the full control effect; nearly all actives have a fitted effect of over 65% in size
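First, reporter cells (HEPG2 CAGA-GFP) rested 2 h at 37 degrees C. Next, compounds were pinned in and TGF-beta added to 500 pg/mL final. After 18 h, GFP was imaged per cell and summed per well.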
HepG2 tox = kills HepG2 cells in TGF-b inhibitor counter-screen. HepG2 CAGA-GFP viability, ATP luminescence, 18 h. Potency, µM (series often up to 46.1 µM), for the others: top-dose activity change, negative = cytotoxicity, most hits filed as cytotoxic. 410,000 compounds, 0.76% hits; also: potency is read from the fitted curve at half-maximal effect
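HepG2 CAGA-GFP cells (1000/well, DMEM with 1% FBS) received compound, then TGF-beta at 500 pg/mL final, and were incubated 18 hours at 37 degrees C. Viability was read by CellTiter-Glo luminescence. Media-only wells were set as complete cell-killing and DMSO as no toxicity.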
ASM inhibitor = human S-ASM enzyme inhibition. P17405. placental ASM, HMU-PC fluorogenic substrate, 60 min. Potency, µM (highest dose often 57.5 µM), for inactives: at the top dose activity change, negative = inhibition, actives largely listed as inhibitors. 340,000 compounds, 0.006% hits. AID 504937; also: potency is read from the fitted curve at half-maximal effect
Target sequence (P17405 47-631 limits assumed): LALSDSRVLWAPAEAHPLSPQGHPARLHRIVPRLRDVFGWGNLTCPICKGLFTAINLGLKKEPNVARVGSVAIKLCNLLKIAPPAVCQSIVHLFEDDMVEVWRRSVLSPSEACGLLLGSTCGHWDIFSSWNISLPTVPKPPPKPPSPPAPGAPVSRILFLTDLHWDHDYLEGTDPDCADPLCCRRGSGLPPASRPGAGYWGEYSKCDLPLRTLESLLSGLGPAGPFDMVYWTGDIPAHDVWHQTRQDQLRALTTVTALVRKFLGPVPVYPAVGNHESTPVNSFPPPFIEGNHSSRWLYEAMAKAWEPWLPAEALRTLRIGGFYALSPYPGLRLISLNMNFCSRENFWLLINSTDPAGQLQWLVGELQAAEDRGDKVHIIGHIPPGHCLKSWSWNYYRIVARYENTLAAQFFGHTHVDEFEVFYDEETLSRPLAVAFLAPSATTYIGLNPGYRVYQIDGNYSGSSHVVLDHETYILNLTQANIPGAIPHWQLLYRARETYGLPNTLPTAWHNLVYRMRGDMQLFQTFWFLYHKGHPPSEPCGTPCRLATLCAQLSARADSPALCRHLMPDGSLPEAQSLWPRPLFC
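Human placenta-derived ASM enzyme was preincubated with compound for 10 minutes at room temperature, then given fluorogenic substrate HMU-PC0 (9 uM final) for 60 minutes at 37 °C; a pH 10 stop preceded fluorescence reading at Ex 386/Em 447 nm.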
DT40 TDP1 CPT = DT40-hTDP1 cell growth loss with CPT; chicken DT40 Tdp1-/-;hTDP1 cells + 20 nM CPT, ATP luminescence, 48 h; 420,000 compounds, 12% hits; Potency, µM (doses to about 46.2 µM), without a hit: at the highest dose activity change, negative = growth inhibition, most hits filed as inhibitors; also: potency is read from the fitted curve at half-maximal effect; % is scaled to controls: 0 for no effect and ±100 for the full control effect; nearly all actives have a fitted effect of over 55% in size
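Chicken DT40 Tdp1-/- cells complemented with human TDP1, 400 cells/well, exposed to compounds plus 20 nM camptothecin for at least 48 h at 37 C; viability read as ATP content by CellTiter-Glo luminescence.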
IL1B secr inh = inhibitors of inflammasome signaling (IL-1 beta secretion); THP-1 LPS/ATP IL-1B secretion, AlphaLISA, 16 h; stronger effect = lower value; 360,000 compounds, 4.7% hits; activity change, % at 57.5 µM; AID 743279; in the data active = activity change below about -50%; inconclusive = mostly about -30% to -49%; also: % is scaled to controls: 0 for no effect and ±100 for the full control effect
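THP-1 cells pretreated 1 hr with compounds (up to 57.5 uM final), then stimulated with LPS (250 ng/mL final) plus ATP (1.25 mM final); secreted IL-1B measured by AlphaLISA after 16 hr, decreased signal indicating inhibition.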
Starred values were filed as active, the others as inactive; i = inactive; ? = inconclusive; . = no result given; ! = not active in a repeat; [ ] = dose if it differs, or a comment. Shown are actives, neighbours in structure and some others; about 19% of the full set was active somewhere. Unless noted, calls follow the shape of the dose curve; as a rule, active = well fitted curve in the direction sought with a large enough effect; inconclusive = small, poorly fitted or top-dose-only effect, or another doubt; inactive = no such curve, though single readings can be large; an effect the other way counts as inactive or inconclusive.

SMILES | TDP1 cell noCPT | TGFb inhibitor | HepG2 tox | ASM inhibitor | DT40 TDP1 CPT | IL1B secr inh
O=C(NCc1ccccc1)C(=O)Nc1c2c(nn1-c1ccc(F)cc1)CSC2 | 16µM* | 16% | -2% | . | ? | .
O=C(COc1ccccc1C(=O)Nc1ccccc1)Nc1cccc(Cl)c1 | 18µM* | . | . | . | 18µM* | .
COc1ccc(C(c2c(N)[nH]c(=S)[nH]c2=O)c2c(N)[nH]c(=S)[nH]c2=O)cc1 | -12% | -2% | 0% | 0% | 2% | 17
Nc1c(C(=O)NCc2ccccc2)sc2nc(N3CCOCC3)c3c(c12)CCCC3 | 21µM* | 1% | 7% | i | ? | 62
CCc1cccc(C)c1Nc1c(-c2ccsc2)nc2ncccn12 | 7.3µM* | ? | -33% | . | 5.8µM* | .
O=c1c(-c2ccccc2)c[nH]n1-c1cccc([N+](=O)[O-])c1 | ? | -16% | -16% | 5% | -20% | -13
Cc1ccc(-c2cc(C(=O)Nc3c(C)n(C)n(-c4ccccc4)c3=O)c3ccccc3n2)cc1 | ? | 10% | -25% | -2% | ? | -5
CCCCCCn1c(CN2CCN(C(=O)OCC)CC2)nc2c1c(=O)n(C)c(=O)n2C | ? | 13% | -21% | -1% | 21µM* | 16
CCCC[C@H]1COCCS(=O)(=O)N1Cc1cccc([N+](=O)[O-])c1 | -11% | -19% | 2% | 1% | -14% | -5
COc1ccccc1NC(=O)Cc1c(C(=O)O)[nH]c2ccc(Cl)cc12 | -4% | ? | -67% | . | 32% | .
COc1ccc(CCNC(=O)Cc2nn(C)c(=O)c3ccccc23)cc1OC | ? | 23% | 1% | 2% | ? | 22
CC(=O)N1CCN(S(=O)(=O)c2cccc(C(=O)OCc3cccc(F)c3)c2)CC1 | 23µM* | -4% | -4% | 1% | ? | 26
COCCOC(=O)C1=C(C)NC(=S)NC1c1ccc(OCC(=O)N2CC(C)OC(C)C2)c(OC)c1 (configuration not stated) | 0% | 9% | 0% | 2% | -8% | -3
CC(C)Nc1nc2c(-c3cccc(Br)c3)nnn2c2ccccc12 | ? | -29% | -20% | . | ? | .
O=C(Nc1ccc(Cl)cc1)OCCn1nnnc1C(c1ccccc1Cl)N1CCOCC1 (configuration not stated) | 18µM* | -6% | -17% | -10% | 26µM* | -29
C=CCOc1nc2c(c(=O)n(Cc3ccc(Cl)c(Cl)c3)c(=O)n2C)n1C | 23µM* | 2% | 4% | -1% | 16µM* | 15
COc1ccccc1-c1sc2ccccc2c1-c1ccc(OCCN2CCCCC2)cc1 | 15µM* | ? | 11µM* | ? | 18µM* | -21
CCOc1ccccc1Nc1cc(C)nc2ccccc12 | ? | -18% | -46% | . | 18µM* | -10
CCc1ccc(NC(=O)CSc2cn(CC(=O)N3CCCC3)c3ccccc23)cc1 | ? | -24% | -16% | . | 18µM* | .
CCOc1ccc(N(CC(=O)N/N=C/c2cc(Br)c(C)o2)S(C)(=O)=O)cc1 | 0% | 0% | 6% | -1% | 11% | 2
CCCCCC(=O)Nc1nc(C)c(-c2csc(Nc3cc(OC)ccc3OC)n2)s1 | 2.9µM* | 0% | 3% | 3% | 4.1µM* | 35
O=C(Cc1ccc(S(=O)(=O)N2CCOCC2)s1)N1CCN(S(=O)(=O)c2ccccc2F)CC1 | -16% | -13% | -19% | -1% | -29% | -16
NS(=O)(=O)c1ccc(NCc2ccccc2OCc2ccccc2F)cc1 | ? | ? | -48% | -9% | ? | -19
NS(=O)(=O)c1ccc(NCc2cc(Cl)ccc2OCc2ccc(F)cc2)cc1 | ? | ? | -56% | -3% | ? | -57*
CC1CCCC(C)N1C(=O)CSc1nnc(-c2c[nH]c3ccccc23)o1 (configuration not stated) | 16µM* | -11% | -22% | -9% | ? | -16
SMILES | TDP1 cell noCPT | TGFb inhibitor | HepG2 tox | ASM inhibitor | DT40 TDP1 CPT | IL1B secr inh
COc1ccccc1NC(=S)N(Cc1ccco1)Cc1cc2cc(C)c(C)cc2[nH]c1=O | 5.2µM* | 0% | 10% | -15% | 4.1µM* | -54*
CC(=O)Nc1cccc(/C(C)=N/NC(N)=S)c1 | -2% | -4% | -7% | -1% | 11% | 33
COc1ccc2c(c1)CC(C(=O)NCCCN1CCN(c3ccc(F)cc3)CC1)CO2 (configuration not stated) | 26µM* | -3% | -20% | . | 21µM* | .
CC1CCCCC1NC(=O)COCc1cc(-c2cccs2)on1 (configuration not stated) | ? | -20% | -15% | 0% | ? | -17
Cc1ccc(-n2c3nc(=O)[nH]c(=O)c-3cc3cc([N+](=O)[O-])ccc32)cc1 | 5.2µM* | -18% | -32% | 40% | 5.8µM* | -107*
CCN1CCN(C2=C(Cl)C(=O)N(Cc3ccccc3)C2=O)CC1 | ? | -2% | -9% | -1% | 23µM* | -21
Cc1sc2nc(SCC(=O)N3CCCC3)[nH]c(=O)c2c1C | ? | -2% | 33% | 15% | 26µM* | 1
CC1CCC(N(C)C(=O)CN2C(=O)NC(c3ccccc3)(c3ccccc3)C2=O)CC1 (configuration not stated) | ? | -11% | -48% | . | 23µM* | 3
Cc1cc(C)c2[nH]c(=O)c(CN(Cc3cccs3)C(=S)NCC3CCCO3)cc2c1 (configuration not stated) | 21µM* | -16% | -2% | -7% | ? | -11
O=C(NC1(Cc2ccccc2)CCN(Cc2ccc(-c3ccccc3)cc2)C1=O)c1ccccc1 (configuration not stated) | 23µM* | ? | -25% | ? | 21µM* | -10
O=C(C1CC1)N1CCN(c2nc3ccc(F)cc3s2)CC1 | ? | -17% | -14% | . | ? | .
CC(NC(=O)C(=O)N/N=C\c1ccc([N+](=O)[O-])cc1)c1ccccc1 (configuration not stated) | 2% | 13% | 9% | -4% | -3% | 7
Cc1cccc(C(=O)NCCC(=O)Nc2ccc(C#N)cc2)c1 | -5% | -7% | 4% | 0% | -7% | -3

Screening results from PubChem BioAssay.
